Pf growth 48h – inhibits P. falciparum growth in the first generation, 48 h. 5.9% of 310,000 active. Potency, µM (doses to about 28.7 µM), inactives show at the highest dose activity change, negative = inhibition, most hits filed as inhibitors. AID 504832. P. falciparum luciferase growth in erythrocytes, 48 h; note: potency is the fitted concentration of half-maximal effect; % is set by controls: 0 for no effect and ±100 for the full control effect
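First compound was added to culture medium, then infected red cells at 0.1% parasitemia and 2% hematocrit (final). After incubation at 37 C under 5% CO2, luciferase detection reagent was dispensed and light output recorded.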
Pf growth 96h – inhibits malaria parasite growth, 96 h | AID 504834 | 6.9% of 320,000 active | P. falciparum luciferase reporter growth, 96 h | Potency, µM (titrated, usually from 28.7 µM), without a hit: at the highest dose activity change, negative = inhibition, actives largely listed as inhibitors; note: potency is the fitted concentration of half-maximal effect; % is set by controls: 0 for no effect and ±100 for the full control effect
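Two parasite generations (96 h, 37 C, 5% CO2) of compound exposure in infected erythrocytes (0.05% parasitemia, 2% hematocrit). Luciferase-reporter P. falciparum; decreased luminescence indicates inhibited growth, aimed at apicoplast-acting delayed death.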
HCMV antiviral – blocks human cytomegalovirus replication | activity change, negative = inhibition, % at 57.5 µM | HFF cells, HCMV-luciferase reporter, 72 h; hits give low values | AID 1259415 | 4.5% of 410,000 active; in the data active = activity change below about -60%; inconclusive = no clear call, values can overlap the other calls; inactive = above about -39%; note: % is set by controls: 0 for no effect and ±100 for the full control effect
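Inhibition of viral replication was scored as loss of reporter luminescence in HFFs infected with HCMV-luciferase (MOI 1 PFU/cell) for 72 h; compounds tested at 2 doses, normalized to buffer and Salinomycin controls.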
Shiga inhibitor – Shiga toxin inhibition; Vero cells, Shiga toxin protein synthesis inhibition reporter; inhibition, % at 38.7 µM; 9.2% of 290,000 active; in the data active = inhibition mostly above about 28%, no sharp cut-off; inactive = mostly below about 43%; note: 0% is about no effect
HCV inhibitor – HCV inhibition; Huh7.5.1 HCVcc-Cre infection, luciferase reporter, 44 h; Potency, µM (doses to about 41.8 µM), without a hit: at the highest dose activity change, negative = inhibition, hits mostly inhibitors; 3.4% of 340,000 active; AID 651820; note: potency is the fitted concentration of half-maximal effect; % is set by controls: 0 for no effect and ±100 for the full control effect
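Cells (1,000/well) were plated 4 h before compound, then infected with HCVcc-Cre virus (~0.5 moi). After 44 h further culture, infection was read as luciferase luminescence following a 15 min substrate incubation at room temperature.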
CHX counter – counter-screen hit for Shiga toxin inhibitors, cycloheximide; 12% of 300,000 active; cell reporter, cycloheximide protein synthesis inhibition counterscreen; AID 2314; max response, %; in the data active = max response mostly above about 13%, no sharp cut-off; inactive = mostly below about 14%; note: read at 38.3 µM for the half of the compounds with a filed dose; 0% is about no effect
Starred values were filed as active, the others as inactive; ? = inconclusive; · = no result shown; + = active, no number; [ ] = remark or other dose. Only some compounds are listed: those with a hit (about 21% of all), similar ones and a draw of the others. Unless noted, calls come from the whole dose curve; as a rule, active = well fitted inhibition curve with a large enough effect; inconclusive = small, poorly fitted or top-dose-only effect, or another doubt; inactive = no such curve, though single readings can be large or run the other way.

SMILES	Pf growth 48h	Pf growth 96h	HCMV antiviral	Shiga inhibitor	HCV inhibitor	CHX counter
N#Cc1ccc(C23CC4(C2)[C@H](CN(Cc2ccc(-c5ccccc5)cc2)[C@@H]4c2ccccc2)C3c2ccccc2)cc1 (stereo partly specified)	2%	?	0	-6	-8%[8.37 µM]	-2
COCCNC(=O)C1(C)CCCN(C(=O)c2ccccc2C(F)(F)F)C1 (stereo unspecified)	·	·	-5	·	·	·
O=C1C(=O)c2ncccc2-c2cccnc21	0.67µM*	-23%	·	·	·	·
Cc1c(-c2cccc(NC(=O)c3ccco3)c2)nc2ncccn12	?	?	-76*	7	?	5
COc1ccc(CCN2CCCC(CN(C)Cc3cccc(OC)c3)C2)cc1 (stereo unspecified)	?	?	-18	-2	7.9µM*	5
O=C(c1cc(COc2ccc3ncccc3c2)on1)N1CCCCCC1	19%	-17%	-37	49*	?	18
COc1ccc(NC(=O)N(C)C[C@H]2OCCCC[C@H](C)Oc3ccc(NC(=O)Nc4cccc5ccccc45)cc3C(=O)N([C@@H](C)CO)C[C@H]2C)cc1	·	·	0	·	·	·
CCOc1ccccc1CNC(=O)c1ccc(N2Cc3ccccc3Oc3ncccc32)s1	·	·	1	·	·	·
Cc1ccc2cc(C)c3nnc(SCC(=O)N4CCCc5ccccc54)n3c2c1C	9.3µM*	5.2µM*	·	-6	-6%	2
COc1ccc(-c2cc(C(=O)NCCCn3ccnc3)no2)cc1OC	6%	·	10	-9	19%	-2
O=C(Nc1cccc(Br)c1)N1CCC(CN2CCCCC2)CC1	·	·	-8	·	·	·
COC(=O)c1ccccc1NC(=O)CSc1nccn1C	47%	-10%	6	-14	2%	14
FC(F)(F)c1cccc(Cc2noc(CN3CCCC(CN4CCCC4)C3)n2)c1 (stereo unspecified)	2.6µM*	9.3µM*	-21	-4	-17%	-5
CCN(CC)CCCNC(=O)c1cc(-c2ccc3c(c2)OCO3)on1	11%	-14%	75	26	-12%	6
NNC(=O)c1nnsc1-c1csnn1	·	·	23	·	22%	·
CCn1c(=NC(=O)CS(=O)(=O)c2ccc(F)cc2)sc2cccc(OC)c21	12µM*	?	?	·	?	·
Oc1ccc(/C=N/NC(=S)NC2CC3CCC2C3)cc1 (stereo unspecified)	?	?	31	37	-26%	17*
CCCN1C(=O)COc2ccc(-c3n[nH]c(=O)c4ccccc34)cc21	11%	?	-102*	-6	-23%	13
Cc1cc(NC(=O)c2c(F)cccc2Cl)no1	0%	82%	-15	56*	20%	13*
CC1=CC(=C(C#N)c2nc3ccccc3s2)C=C(C)N1Cc1ccco1	3.3µM*	·	58	14	?	-3
CCOCCCn1c(C)nc2c(c1=O)c1nc3ccccc3nc1n2-c1ccc(C)cc1	0%	?	-29	-3	10%	3
Cc1ccc(CNC(=O)CCc2nnc3n(C)c(=O)c4sccc4n23)cc1	·	·	-9	·	·	·
COc1ccc(C(=O)Nc2cccc(-c3nc4ncccc4o3)c2C)cc1	·	?	-10	-7	-9%	-3
COc1cc(/C=N/N(C)C)ccc1OC(=O)c1ccco1	-14%	3%	5	-6	11%	19
Cc1ccc(-c2csc3ncnc(Cl)c23)cc1	1.5µM*	2.6µM*	-25	17	-12%	-3
SMILES	Pf growth 48h	Pf growth 96h	HCMV antiviral	Shiga inhibitor	HCV inhibitor	CHX counter
COc1cc(Nc2nc(SCc3cccc(Cl)c3)nc3ccccc23)cc(OC)c1	·	·	15	·	·	·
O=C(Cc1ccc([N+](=O)[O-])cc1)c1ccc(O)cc1O	36%	-23%	36	61*	14%	16*
c1ccc2c(NCC3CCCO3)nc(N3CCOCC3)nc2c1 (stereo unspecified)	13%	11%	-7	14	3%	-3
COC(=O)Cc1c(C)c2cc3c(c(C)c2oc1=O)OCN(CCc1ccccc1F)C3	·	·	-18	·	·	·
O=C(COC(=O)C1CCN(c2ccc(C(F)(F)F)cn2)CC1)c1ccccc1	14%	7%	-11	·	-1%	·
CCNC(=O)NC(=O)C(C)Oc1ccc(Br)cc1Br (stereo unspecified)	121%	?	10	98*	?	64*
Cc1cccc(NC(=S)/N=C(\N)Nc2nc(C)c3cc(C)ccc3n2)c1	?	?	13	-5	?	-2
CN(C)CCC#CC1(O)c2ccccc2-c2ccccc21	12%	58%	14	-10	-7%	1
O=C(Nc1ccc(Br)cc1)C1C2C=CC3(O2)C1C(=O)N(CCN1CCOCC1)C3C(=O)NC1CCCCC1 (stereo unspecified)	1%	10µM*	38	-19	-10%	-10
COc1ccc(-c2cc3c(=O)n(CC(=O)NCCCN4CCC(Cc5ccccc5)CC4)ncn3n2)cc1	-46%	-24%	55	45*	?	23*
Cc1cccc(NC(=O)c2cccc(NC(=O)Cc3cccs3)c2)c1	?	?	51	92*	?	27*
COc1ccc(CC(=O)Nc2nc(-c3ccccc3)c(C(C)=O)s2)cc1OC	?	?	?	17	13µM*	-2
CC(C)[C@H](NC(=O)c1ccc(Cl)cc1Cl)C(=O)N1CCC[C@H]1C(=O)NCCc1ccccc1Cl	·	·	-7	·	·	·
CN1CCN(C(=S)c2ccc(-c3cc(Cl)ccc3Cl)o2)CC1	?	1%	-7	9	?	9
COc1ccccc1NC(=O)Nc1cnccn1	-14%[5.75 µM]	?	-15	26	-13%	5
CN(CCCC(=O)Nc1ccc(OC(F)F)cc1)S(=O)(=O)c1ccc(F)cc1	?	?	-31	-6	11µM*	4
CCc1c(C)sc2c1CCN(Cc1ccc(F)cc1)C2c1ccccc1 (stereo unspecified)	·	·	-98*	·	·	·
CCCC(=O)Nc1ccc(Nc2ccccc2)cc1	22%	-16%	52	35*	-4%	23*
O=C(Cc1ccccc1F)Nc1ccc(S(=O)(=O)N2CCCCC2)cc1	-13%	?	-1	-21	-9%	18
CCCCCn1c(=O)[nH]c2cc(C(=O)Nc3cc(OC)cc(OC)c3)ccc2c1=O	·	·	-4	·	·	·
Oc1ccc(/C=N/Nc2ccc3ccccc3c2)c(O)c1	?	?	83	44*	?	31*
COc1ccc2nc(C)cc(Nc3ccc(N4CCOCC4)cc3)c2c1	2.9µM*	3%	-86*	-13	?	-1
